This note sets out measurements from PubChem BioAssay (NCI).

SMILES strings stand for the structures. This is part of a sample that, as a whole, favours compounds with a hit. Of some 83,000 tested, about 20% had one in any assay.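 Note: values are percent growth. 100 is the growth of untreated cells, values between 100 and 0 indicate rising inhibition; between -100 and 0 indicates cell death.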 Values without a mark were called inactive. Activity calls are given as the source filed them. Rule for the calls: active = growth percent below 10; inactive = the rest.

Among the test systems are SK-MEL-2 melanoma; EKVX NSCLC; SN12C renal; UO-31 renal; TK-10 renal; ACHN renal; CAKI-1 renal; A498 renal; CCRF-CEM leukemia; MOLT-4 leukemia; SR leukemia; OVCAR-8 ovarian; OVCAR-5 ovarian; SK-OV-3 ovarian; IGROV1 ovarian; OVCAR-3 ovarian; HS 578T breast; OVCAR-4 ovarian; NCI/ADR-RES ovarian; RPMI-8226 leukemia.
What all share (test): NCI-60 one-dose screen, 48 h (100 = growth as untreated, 0 = no growth, -100 = all killed)
Holding throughout (conditions): 10 µM unless noted

Regarding `O=c1c2c(=NCCCN3CCCC3)cc3c(=O)n(CCCN4CCCC4)c(=O)c4c(NCCCN5CCCC5)cc(c(O)n1CCCN1CCCC1)c2c4-3`, the growth is 1.12% (active) in the assay on SK-MEL-2 melanoma; -17.2% (active) with EKVX NSCLC; 10.3% with SN12C renal; -34.9% (active) in the assay with UO-31 renal; 13.1% in the assay on TK-10 renal; -31.2% (active) in the assay on ACHN renal. Besides, the growth in the assay with CAKI-1 renal was 14.4%; in the assay on A498 renal, -67.3% (active); with CCRF-CEM leukemia, 10.1%; in the assay on MOLT-4 leukemia, 16.5%; in the assay on SR leukemia, 3.03% (active); in the assay with OVCAR-8 ovarian, 5.37% (active). In addition, the growth with OVCAR-5 ovarian is -0.86% (active); with SK-OV-3 ovarian, -6.65% (active); in the assay on IGROV1 ovarian it was -30.3% (active); in the assay on OVCAR-3 ovarian it was -21.8% (active); in the assay on HS 578T breast, -16.5% (active).

With `COC(=O)CC1=C(c2ccc([N+](=O)[O-])cc2)CCC1=O`, the growth was 103% in the assay with SK-MEL-2 melanoma; 94.5% with EKVX NSCLC; 103% with SN12C renal; 80.5% in the assay on UO-31 renal; 107% in the assay with TK-10 renal; 102% in the assay with ACHN renal. For the same compound, the growth is 99.8% in the assay on CAKI-1 renal; 69.5% in the assay on A498 renal; 95.3% in the assay with CCRF-CEM leukemia; 104% with MOLT-4 leukemia; 104% in the assay on SR leukemia; 104% in the assay with OVCAR-8 ovarian. Besides, the growth with OVCAR-5 ovarian was 105%; in the assay with OVCAR-4 ovarian it was 110%; in the assay with SK-OV-3 ovarian it was 99.1%; in the assay with OVCAR-3 ovarian, 121%; in the assay on HS 578T breast, 114%; in the assay on NCI/ADR-RES ovarian, 109%.

Regarding `Cc1ncc(C(=O)Nc2ccc(CN3CCN(C)CC3)c(C(F)(F)F)c2)cc1C#Cc1cncc2ncccc12`, the growth is 14.5% in the assay on SK-MEL-2 melanoma; 78.3% in the assay with EKVX NSCLC; 50.6% with SN12C renal; 1.39% (active) in the assay on UO-31 renal; 82.6% in the assay with TK-10 renal; 26.8% in the assay on ACHN renal. Moreover, the growth in the assay with CAKI-1 renal is 50%; with A498 renal it was -4.12% (active); in the assay on CCRF-CEM leukemia, 66.7%; in the assay on MOLT-4 leukemia, 41.6%; with SR leukemia, -13.2% (active); in the assay with RPMI-8226 leukemia, 49.7%. Besides, the growth with OVCAR-5 ovarian is 69%; in the assay with OVCAR-4 ovarian, 51.7%; in the assay on SK-OV-3 ovarian it was 68.4%; in the assay with IGROV1 ovarian, 24.9%; with HS 578T breast it was 47.9%; with NCI/ADR-RES ovarian, 86.8%.

`COc1ccc(C2CC(c3ccc4c(c3)OCO4)=NN2C=O)cc1` (configuration not stated): the growth in the assay on SK-MEL-2 melanoma was 100%; with EKVX NSCLC it was 91.7%; in the assay on SN12C renal, 106%; in the assay on UO-31 renal, 87.4%; in the assay on TK-10 renal it was 93.4%; in the assay with ACHN renal, 103%. Also, the growth was 102% in the assay on CAKI-1 renal; 91.2% in the assay with A498 renal; 93.9% in the assay with CCRF-CEM leukemia; 101% in the assay on MOLT-4 leukemia; 100% in the assay with SR leukemia; 106% with OVCAR-8 ovarian. The growth with OVCAR-5 ovarian is 110%; in the assay with OVCAR-4 ovarian, 92.8%; with SK-OV-3 ovarian it was 108%; with IGROV1 ovarian, 127%; with OVCAR-3 ovarian, 128%; in the assay on HS 578T breast, 115%.

`C=C1CCC2C(C)(COC(=O)CC)C(OC(=O)CC)CCC2(C)C1C/C=C1/C(=O)OCC1OC(=O)CC` (configuration not stated): the growth was 19.1% in the assay on SK-MEL-2 melanoma; 85.1% in the assay with EKVX NSCLC; 0.261% (active) with SN12C renal; -72.2% (active) in the assay on UO-31 renal; 1.32% (active) in the assay on TK-10 renal; -90.7% (active) in the assay on ACHN renal. Besides, the growth in the assay on CAKI-1 renal is 19.2%; in the assay on A498 renal, 81.4%; in the assay with CCRF-CEM leukemia, -25.5% (active); in the assay on MOLT-4 leukemia, -11% (active); in the assay on SR leukemia, -23% (active); in the assay on OVCAR-8 ovarian, -13.9% (active). Moreover, the growth was -1.17% (active) with OVCAR-5 ovarian; 18.7% in the assay with OVCAR-4 ovarian; 103% in the assay with SK-OV-3 ovarian; -0.405% (active) in the assay on IGROV1 ovarian; -86.1% (active) with OVCAR-3 ovarian; -22.9% (active) in the assay with NCI/ADR-RES ovarian.

Regarding `CN1CCN(CCCOc2ccc3ncnc(Nc4ccc(OCc5cccc(F)c5)c(Cl)c4)c3c2)CC1`, the growth in the assay with SK-MEL-2 melanoma is -40.1% (active); in the assay on EKVX NSCLC it was 30.7%; with SN12C renal, 3.1% (active); with UO-31 renal, -4.76% (active); in the assay with TK-10 renal, -18% (active); in the assay with ACHN renal it was -50.7% (active). Also, the growth in the assay with CAKI-1 renal is -62.5% (active); in the assay with A498 renal, 26.1%; in the assay with CCRF-CEM leukemia it was 2.72% (active); in the assay on MOLT-4 leukemia it was -12.8% (active); in the assay with SR leukemia it was -6.49% (active); in the assay on RPMI-8226 leukemia, -24.6% (active). The growth with OVCAR-5 ovarian was -59.4% (active); in the assay on OVCAR-4 ovarian, -19.9% (active); with SK-OV-3 ovarian, 12.4%; in the assay on IGROV1 ovarian it was -34.9% (active); in the assay with OVCAR-3 ovarian it was -6.29% (active); in the assay on HS 578T breast, -19.3% (active). Besides, the growth in the assay with NCI/ADR-RES ovarian was 18.3%.

`COc1cc(/C(Cl)=C/C=C/C(=O)c2c(C)[n+]([O-])c3ccc(Cl)cc3[n+]2[O-])cc(OC)c1OC`: the growth in the assay on SK-MEL-2 melanoma was 28.5%; in the assay on EKVX NSCLC it was 89.3%; in the assay with SN12C renal it was 31.9%; with UO-31 renal, 45.7%; in the assay on TK-10 renal, 71.6%; in the assay with ACHN renal it was 26.9%. In addition, the growth in the assay on CAKI-1 renal is 41.3%; in the assay with A498 renal, 85.1%; in the assay with CCRF-CEM leukemia it was 8.02% (active); in the assay on MOLT-4 leukemia it was 12.4%; in the assay on SR leukemia, 2.04% (active); in the assay with RPMI-8226 leukemia, 19%. Further, the growth with OVCAR-5 ovarian was 81.8%; in the assay on OVCAR-4 ovarian it was 34.1%; in the assay with SK-OV-3 ovarian, 69.5%; in the assay with IGROV1 ovarian, 37.2%; in the assay on OVCAR-3 ovarian it was 33.7%; in the assay with HS 578T breast it was 17.4%. Moreover, the growth with NCI/ADR-RES ovarian is 31.1%.

For `CC(=O)N1N=C(c2ccc(C(F)(F)F)cc2)CC1c1ccc2c(c1)OCO2` (configuration not stated), the growth with SK-MEL-2 melanoma is 76.2%; in the assay on EKVX NSCLC, 81.4%; with SN12C renal it was 83.5%; with UO-31 renal it was 55.9%; in the assay on TK-10 renal, 100%; in the assay with ACHN renal, 95.7%. Also, the growth in the assay with CAKI-1 renal is 70.8%; in the assay on A498 renal, 103%; in the assay on CCRF-CEM leukemia, 83.3%; with MOLT-4 leukemia, 77.9%; in the assay on SR leukemia, 89.5%; in the assay on OVCAR-8 ovarian it was 101%. The growth was 100% in the assay with OVCAR-5 ovarian; 104% with SK-OV-3 ovarian; 67% in the assay with IGROV1 ovarian; 110% in the assay with OVCAR-3 ovarian; 97.8% with HS 578T breast.

Turning to `c1ccc(-c2oc(-c3ccccc3)c3ccccc23)cc1`, the growth is 104% with SK-MEL-2 melanoma; 92.1% in the assay on EKVX NSCLC; 104% with SN12C renal; 110% with UO-31 renal; 114% in the assay on TK-10 renal; 104% with ACHN renal. The growth in the assay with CAKI-1 renal was 74.7%; in the assay with A498 renal, 98.9%; with CCRF-CEM leukemia, 85.5%; with MOLT-4 leukemia it was 95.7%; with SR leukemia it was 56.8%; in the assay with OVCAR-8 ovarian, 102%. In addition, the growth is 112% in the assay with OVCAR-5 ovarian; 116% in the assay with SK-OV-3 ovarian; 109% in the assay with IGROV1 ovarian; 124% in the assay with OVCAR-3 ovarian; 97.7% in the assay on HS 578T breast; 96.5% with NCI/ADR-RES ovarian.
